From PubChem BioAssay (NCI) come the findings set out here.

About 83,000 compounds went through this panel and 20% of them were active in at least one assay; those are over-represented in the sample as a whole.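 Plates (96-well) were seeded with cells, treated with compound at one concentration, and incubated for 48 hours before percent growth was determined.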 Calls of active or inactive are those of the source.

This test relates to COLO 205 colon. In words: NCI-60 one-dose screen, 48 h (100 = growth as untreated, 0 = no growth, -100 = all killed). The following applies: 10 µM unless noted. On the procedure:
Cells are grown in 96 well plates and exposed to the test compound for 48 hours. Compounds are tested at a single concentration, which is 10^-5 M for most compounds. The reported endpoint is percent growth (GI% or GIPRCNT), where numbers from 0 - 100% represent growth inhibition, and numbers from -100% - 0 represent cell death. For example, a value of 40 represents 60% growth inhibition. A value of 0 means no net growth occurred over the course of the experiment. A value of -40 indicates 40% of cells at the beginning of the experiment died by the end of the experiment. A value of -100 means all cells are dead at the end of the experiment.
NCI-60 Human Tumor Cell Lines Screen was performed using the standard one-dose NCI protocol, which is described in more detail at https://dtp.cancer.gov/discovery_development/nci-60/default.htm.
Compounds with GIPRCNT values below 10 were considered active. Activity score was based on GIPRCNT using the following formula: […]
Score is 0 for GIPRCNT values of 100 or above, 50 for GIPRCNT values of 0, and 100 for GIPRCNT values of -100.
Regarding `CCC(CC(C)C)Nc1ccc(NC(CC)CC(C)C)cc1` (stereo not given), the growth is 76.9% (inactive).
With `CCCCOc1c(N)cc(Cl)cc1C(=O)OCCN(CC)CC` the figure was 115% (inactive); with `CC(CCC(=O)O)[C@H]1CCC2C3C(=O)C[C@@H]4CC(=O)CC[C@]4(C)C3CC(=O)[C@@]21C` (stereo not given in full), 119% (inactive); with `COc1ccc2c(c1)nnn1c3ncccc3c(N=O)c21`, -61% (active).
With `COc1ccc(/C(=C/c2cc(OC)c(OC)c(OC)c2)[N+](=O)[O-])cc1` the figure was -51.5% (active); with `O=c1[nH]ccc2nc(N3CCC(O)CC3)nc(Nc3cccc(C(F)(F)F)c3)c12`, 35.7% (inactive).
With `O=C(CSc1nnc(-c2ccccc2)o1)Nc1ccc(C(=O)/C=C/c2ccccc2)cc1` the figure was 79.2% (inactive); with `CCc1c(C)c2cc(-n3c(-c4ccc(OC)cc4)csc3=N)c(O)c(C)c2oc1=O`, 12.6% (inactive); with `O=[N+]([O-])c1ccc(NS(=O)(=O)c2cc(Cl)ccc2Cl)c2ccccc12`, 73.6% (inactive).
Turning to `CC(CN(C)C)CN1c2ccccc2CCc2ccccc21` (stereo not given), the growth was 46.1% (inactive).
Under `Cc1cn(C2CC(N=[N+]=[N-])C(COP(=O)(O)OP(=O)(O)OP(=O)(O)O)O2)c(=O)[nH]c1=O` (stereo not given) stands 119% (inactive); under `CC1=C[S+](c2ccccc2)c2cccc3cc4ccccc4c1c23` (stereo not given), -89.5% (active); under `Cc1[nH]c2ccc(F)cc2c1CCNC(=O)C1CCN(C(=O)c2ccc(-c3ccccc3)cc2)CC1`, 36.7% (inactive).
For the compound `S=c1[nH]nc(Cn2c3ccccc3c3ccncc32)o1`, the growth was 104% (inactive).
Take `C=C1C(=O)O[C@H]2[C@H]1CC/C(COC(=O)c1cccc3ccccc13)=C\CC[C@@]1(C)O[C@@H]21`: the growth was -70.7% (active).
Under `Cc1cc(Nc2ccc(Cl)c(Cl)c2)nc(N)n1` stands 107% (inactive); under `COc1ccc(-c2nn(-c3ccc(NC(=O)c4cc(Cl)cc(Cl)c4)cc3)cc2-c2ccncc2)cc1Cl`, 46.9% (inactive).
With `COc1ccc(NC(=O)Nc2ccc(-c3ccc(OC)c(OC)c3)nc2C)cc1` the figure was 91.9% (inactive); with `CC1(C)Cc2c(Br)c(Br)c(Br)c(OCC(O)CN3CCN(c4ccccn4)CC3)c2O1` (stereo not given), 114% (inactive).
Under `O=C(c1ccccc1)[C@H]1[C@@H]2CCCN2[C@]2(C(=O)Nc3ccc(F)cc32)[C@]12C(=O)Nc1ccccc12` stands 93.8% (inactive); under `Cc1nc(-c2ccc(Cl)cc2)ccc1NC(=O)Nc1cccc(C(F)(F)F)c1`, 121% (inactive); under `CC(C)(C)NC(C1=CC(C)(C)c2ccccc2C1=O)c1ccccc1` (stereo not given), -91.5% (active).
Consider `O=S(=O)(CCN1CCOCC1)Nc1cncc(-c2ccc3ncnc(Nc4ccc(F)c(Cl)c4)c3c2)c1`, for which the growth is 64.9% (inactive).
With `Nc1ncnc2c1c(-c1ccc(Oc3ccccc3)cc1)nn2C[C@H]1SSC[C@@H]1O` the figure was 6.71% (active); with `CCN(CC)CCNCC(O)Cc1ccc(OC)cc1` (stereo not given), 111% (inactive); with `COc1ccc(-c2cnc(-c3ccc(F)cc3)[nH]2)cc1`, 111% (inactive).
Under `Cc1ccc2oc(=O)cc(C3C(C#N)=C(N)Oc4c3ccc3ccccc43)c2c1` (stereo not given) stands 70.3% (inactive).
As for `Cc1cccc(CC(=O)c2ccccc2)n1`, the growth is 103% (inactive).
With `CCC1CN2C(=N1)c1ccccc1-c1cc(Cl)ccc12` (stereo not given) the figure was 18.4% (inactive); with `NC(CSC(c1ccccc1)(c1ccccc1)c1ccc(F)cc1)C(=O)O` (stereo not given), 5.57% (active); with `COc1cc(/C=C\c2cc(/C=C\c3ccc(O)c(OC)c3)n(C(=O)CNc3ccccc3OC)n2)ccc1O`, 107% (inactive).
With `O=C1C(SCCO)=C(SCCO)C(=O)N1c1ccc(-c2ccccc2)cc1` the figure was -56.5% (active); with `CN1C(=O)C2(SCC(C(=O)NCC(=O)OC(C)(C)C)N2C(=O)C2CCCCC2)c2ccccc21` (stereo not given), 99.9% (inactive); with `Cn1c2ccccc2c2ssc(=S)c21`, 116% (inactive).
With `COc1ccc(-c2nn(-c3ccc(NC(=O)Nc4ccc(Cl)c(Cl)c4)cc3)cc2-c2ccncc2)cc1Cl` the figure was -47.7% (active); with `C[C@H]1C=C(C[C@@H](O)CCCCCCCCCC[C@@H](O)[C@H]2CCC(=O)O2)C(=O)O1`, 92.5% (inactive); with `CC[C@@]1(O)C(=O)OCc2c1cc1n(c2=O)Cc2c-1nc1ccccc1c2/C=N/OC(C)(C)C`, -26.9% (active).
Consider `O=C(Nc1ccc(-n2cc(-c3ccncc3)c(-c3ccc(O)c(Cl)c3)n2)cc1)c1cc(C(F)(F)F)cc(C(F)(F)F)c1`, for which the growth was 82.6% (inactive).
With `COc1ccc(/C=C2/C(=O)Nc3cc(Cl)c(-c4csc(N)n4)cc32)cc1` the figure was 33.7% (inactive); with `c1ccc2c(c1)Oc1cccnc1-n1nccc1-2`, 119% (inactive).
